# Screens (PubChem)
# Sampled rows, rich in hits. Any-hit rate of the full collection: about 3.7%.
# V-ATPase pHluor: regulators of yeast V-ATPase proton pumping, primary screen, pHLuorin cytosolic pH fluorescence; S. cerevisiae; response, % at 10 µM; 0.37% of 350,000 active; AID 504577, 2011; in the data active means response mostly above about 7.3%, no sharp cut-off; inactive means mostly below about 5.4%; further: actives read high
# TIM10 inh: growth inhibitors of isogenic TIM10 control yeast, primary screen, counter-screen for tim10-1 yeast inhibitor project, luminescence, uHTS; S. cerevisiae TIM10 strain growth, BacTiter-Glo luminescence, 24 h; inhibition, % at 10 µM; 1.4% of 330,000 active; AID 463195, 2010;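 active means inhibition of 40% or more at the single tested concentration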;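 further: wild-type TIM10 isogenic control strain grown at permissive 25 °C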
# tim23-1 inh: growth inhibitors of tim23-1 mutant yeast, primary screen, luminescence, uHTS. S. cerevisiae tim23-1 growth, BacTiter-Glo luminescence, 24 h. inhibition, % at 20 µM. 1.3% of 330,000 active. AID 463212, 2010;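 active means growth inhibition of the mutant yeast at or above 50%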;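 further: temperature-sensitive mutant grown at 25 °C; plate controls were DMSO-treated mutant yeast for no effect and medium wells lacking yeast for full effect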
# PfHsp90 yeast 2: growth inhibition of PfHsp90-expressing yeast, primary screen, antimalarial PfHsp90 inhibitor project, S. cerevisiae, BacTiter-Glo luminescence, single point, set 2; BacTiter-Glo ATP, 48 h; yeast lacking PDR1 and PDR3 efflux regulators; inhibition, % at 9.4 µM; 0.32% of 310,000 active;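 active means every replicate shows inhibition above about 80%, whatever the replicate mean, limit read from the data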;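 further: 0% = DMSO neutral controls and 100% = 20 µM radicicol positive controls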
# tim10-1 inh: growth inhibitors of tim10-1 mutant yeast, primary screen, luminescence, uHTS. inhibition, % at 20 µM. 2.2% of 330,000 active. S. cerevisiae tim10-1 ts strain growth, BacTiter-Glo, 24 h. AID 463190, 2010;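 active means inhibition of at least 40%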;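 further: mutant grown at 25 °C; 0% = DMSO wells with yeast and 100% = wells holding no yeast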
# tim10-1 conf: growth inhibitors of tim10-1 mutant yeast, confirmation, single concentration, luminescence, S. cerevisiae. shares compounds with tim10-1 inh. S. cerevisiae tim10-1 ts strain growth, BacTiter-Glo, 24 h. inhibition, % at 20 µM. 56% of 7,400 active;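 active means inhibition of yeast growth at or above a set limit in either of two repeat tests at 20 µM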;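 further: tim10-1 mutant grown at permissive 25 °C to find synthetic lethal compounds; 0% = DMSO yeast wells and 100% = medium wells without yeast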
# tim10 confirm: growth inhibitors of wild-type TIM10 yeast, confirmation, counter-screen for tim10-1 synthetic lethality project, single concentration, luminescence, S. cerevisiae; S. cerevisiae tim10 strain growth, BacTiter-Glo luminescence, 24 h; shares compounds with TIM10 inh; 63% of 4,600 active; inhibition, % at 10 µM;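 active means inhibition of yeast growth at or above a set limit in either of two replicates at 10 µM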;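 further: this counterscreen used the strain with wild-type TIM10; 0% = yeast with DMSO and 100% = medium wells lacking yeast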
# tim23-1 confirm: tim23-1 mutant yeast growth inhibitors, confirmation, luminescence, single concentration; inhibition, % at 20 µM; shares compounds with tim23-1 inh; 83% of 4,400 active; S. cerevisiae tim23-1 growth, BacTiter-Glo luminescence, 24 h; AID 463218, 2010;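 active means inhibition above about 39% in either of two replicate wells at 20 µM, limit read from the data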;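 further: temperature-sensitive tim23-1 mutant grown at 25 °C; 0% = DMSO wells with yeast and 100% = medium wells without yeast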
# * = called active by the depositor; . = no result shown; + = active, no number.
SMILES,V-ATPase pHluor,TIM10 inh,tim23-1 inh,PfHsp90 yeast 2,tim10-1 inh,tim10-1 conf,tim10 confirm,tim23-1 confirm
CCOC(=O)c1c(C)[nH]c(C(=O)C(Cc2ccccc2)N(C)C)c1C (centres undefined),-2.0,2.9,9.9,6.3,16.8,.,.,.
CN1C(=O)C(=Cc2ccccc2OCCOc2ccc([N+](=O)[O-])cc2)C(=O)N(C)C1=O,1.0,69.3*,74.3*,9.9,49.6*,42.0*,66.5*,89.9*
CCCCCCN1CCN(c2ccccc2Cl)CC1,0.9,-35.0,-62.0,5.7,-11.2,.,.,.
COc1cccc(N2C(=O)NC(=O)/C(=C/c3ccc([N+](=O)[O-])s3)C2=O)c1,111.5*,87.3*,65.0*,7.4,72.8*,69.2*,29.1,78.0*
CCSc1cc(C2C(C#N)=C(N)Oc3n[nH]c(C)c32)c(C)o1 (centres undefined),3.1,47.5*,9.6,10.5,63.0*,47.0*,44.6*,.
COC(=O)C1=C(c2ccc(OCc3ccccc3)c(F)c2)C[C@@H]2CC[C@H]1N2C,-0.6,.,.,.,.,.,.,.
Cc1ccc(Cn2cc(C=O)c(-c3ccc(C)cc3)n2)cc1,-0.7,27.0,52.7*,9.2,45.2*,34.5*,.,65.4*
CCCCC1(CCCC)C(=O)NC(=Nc2cccc(C)c2)NC1=O,2.0,9.5,29.6,17.9,40.1*,26.4,.,.
C#CCN(C)C(C)Cc1ccccc1 (centres undefined),-1.8,12.6,-5.0,4.4,23.1,.,.,.
O=C1NC(=O)C(=Cc2ccccc2OCCOc2ccc([N+](=O)[O-])cc2)C(=O)N1,0.9,.,.,7.7,.,.,.,.
CCCCn1c(N)c(C(=O)NCc2cccs2)c2nc3ccccc3nc21,-4.3,25.0,36.0,24.6,41.0*,24.1,.,.
Cc1oc(-c2ccc(F)cc2F)nc1CN1C[C@@H]2C[C@@H](C1)c1cccc(=O)n1C2,-3.4,14.6,1.8,16.5,10.9,.,.,.
Cc1ccc(N=Nc2c(O)[nH]c(=O)[nH]c2=O)c([N+](=O)[O-])c1,0.1,-3.9,16.2,.,13.1,.,.,.
O=C1NC(=O)N(Cc2ccc(F)cc2)C(=O)/C1=C\c1ccc(N2CCCC2)cc1,-1.2,11.0,25.5,2.1,22.6,.,.,.
Oc1cc(Cl)ccc1Oc1ccc(Cl)cc1Cl,0.6,45.4*,48.4,94.8*,39.0,.,67.7*,.
CCN1CCN(Cc2cc(OC)c(OC)cc2[N+](=O)[O-])CC1,.,-2.1,16.6,.,4.3,.,.,.
O=C1NC(=O)N(Cc2ccc(F)cc2)C(=O)/C1=C\c1ccc([N+](=O)[O-])s1,101.2*,82.5*,60.3*,101.2*,70.0*,74.8*,25.1,76.2*
COC(=O)C1=C(c2cccc(OC)c2OC)C[C@@H]2CC[C@H]1N2C(=O)NCc1ccco1,-4.2,-5.9,11.1,-15.1,2.6,.,.,.
CCCC1(CCC)C(=O)NC(=Nc2ccccc2)NC1=O,1.2,-8.9,18.1,-2.3,17.3,.,.,.
COc1ccc(-n2c(/C=C/c3ccc(O)c(OC)c3)nc3ccccc3c2=O)cc1,1.9,0.8,42.8,-15.9,4.6,.,.,.
CC(C)OCCCNC(=O)c1c(N)n(CC2CCCO2)c2nc3ccccc3nc12 (centres undefined),.,17.7,30.0,2.4,29.4,.,.,.
OC(Cn1c2ccccc2c2ccccc21)C[n+]1cccc2ccccc21 (centres undefined),-3.4,57.4*,33.2,9.0,49.1*,43.0*,43.0*,.
O=C1NC(=O)N(Cc2ccco2)C(=O)/C1=C\c1cccn1CCOc1ccc(Cl)cc1,-3.3,41.2*,43.9,-6.6,47.4*,41.5*,39.2*,.
CN[C@@H]1C[C@@H](c2ccc(Cl)c(Cl)c2)c2ccccc21,.,17.1,12.2,.,19.7,.,.,.
N[C@@H](Cc1c[nH]c2ccccc12)c1nnc(SCc2ccc(Cl)cc2)o1,4.9,41.4*,12.9,.,39.2,.,39.6*,.
SMILES,V-ATPase pHluor,TIM10 inh,tim23-1 inh,PfHsp90 yeast 2,tim10-1 inh,tim10-1 conf,tim10 confirm,tim23-1 confirm
FC(F)(F)c1ccccc1CNCCc1c[nH]c2ccccc12,1.6,61.2*,34.6,-4.5,43.0*,62.2*,60.0*,.
CCCc1nc2ccccc2c(=O)n1-c1ccc(OC)cc1,-1.3,5.6,0.2,-13.9,7.2,.,.,.
Cc1ccc(Cn2nnnc2CN2CCC(n3nnc4cc(C)ccc43)CC2)cc1,-4.8,49.8*,44.6,-54.2,51.7*,46.1*,28.0*,.
CC[n+]1c(/C=C/C=C/c2ccc(N(C)C)cc2)sc2ccccc21,0.3,82.1*,83.5*,24.0,85.4*,89.8*,74.0*,82.3*
CN1C(=O)C(=Cc2c(OCc3cnc(Cl)s3)ccc3ccccc23)C(=O)N(C)C1=O,-0.8,46.4*,75.3*,-6.2,21.9,.,52.9*,81.4*
O=c1[nH]c(=O)n(Cc2ccccc2Cl)c(O)c1/C=C1/C=CC=N1,0.1,24.1,-69.5,-9.2,28.0,.,.,.
CS(=O)(=O)c1ccc(C2=C(CNC(=O)c3cccnc3)[C@H]3CC[C@@H](C2)N3Cc2ccco2)cc1,-0.4,.,.,.,.,.,.,.
Clc1cccc(C2NCc3ccccc3-n3cccc32)c1 (centres undefined),0.5,10.5,30.6,-5.0,27.2,.,.,.
COc1ccc(N2C(=O)NC(=O)/C(=C\c3ccc([N+](=O)[O-])s3)C2=O)cc1,102.3*,80.9*,43.2,22.6,67.9*,71.4*,38.3*,.
CC(=O)N(C)CC#CCN1CCCC(CO)C1 (centres undefined),-0.7,7.8,-5.9,9.9,-2.7,.,.,.
C[C@@H]1C[C@@H]([C@H](O)CC2CC(=O)NC(=O)C2)C(=O)[C@@H](C)C1,-6.4,67.7*,73.3*,+,37.6,.,64.2*,69.2*
COc1cccc(NC(=O)[C@@H](NC(=O)N2C[C@H]3C[C@@H](C2)c2cccc(=O)n2C3)C(C)C)c1,-0.8,-0.2,0.9,9.8,-25.2,.,.,.
COc1ccc(N2C(=O)NC(=O)/C(=C/c3ccc([N+](=O)[O-])s3)C2=O)cc1,100.5*,90.4*,60.6*,.,62.3*,70.8*,69.3*,75.6*
CCn1c(O)c(/C(C)=N/N2CCCCC2c2cccnc2)c(=O)[nH]c1=S (centres undefined),7.0,25.6,23.5,-69.6,47.5*,21.3,.,.
